Measured values taken from PubChem BioAssay (NCI).
The panel holds about 83,000 compounds, 20% with a hit somewhere; the sample as a whole holds those more often.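 The endpoint reported here, percent growth, reads 100 for growth as untreated, 0 for no net growth and -100 for all cells dead.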 Values without a mark were called inactive. Calls of active or inactive are those of the source. The calls were made as follows: active = growth percent below 10; inactive = the rest.

How the values were obtained:
Assay in all cases: NCI-60 one-dose screen, 48 h (100 = growth as untreated, 0 = no growth, -100 = all killed)
Details in all cases: 10 µM
HCT-15 colon = tested on: HCT-15 colon
HT29 colon = tested on: HT29 colon
SNB-75 CNS = tested on: SNB-75 CNS
SNB-19 CNS = tested on: SNB-19 CNS
U251 CNS = tested on: U251 CNS
PC-3 prostate = tested on: PC-3 prostate
SK-MEL-5 melanoma = tested on: SK-MEL-5 melanoma
UACC-62 melanoma = tested on: UACC-62 melanoma
LOX IMVI melanoma = tested on: LOX IMVI melanoma
SK-MEL-28 melanoma = tested on: SK-MEL-28 melanoma
SK-MEL-2 melanoma = tested on: SK-MEL-2 melanoma
EKVX NSCLC = tested on: EKVX NSCLC
SN12C renal = tested on: SN12C renal
UO-31 renal = tested on: UO-31 renal
TK-10 renal = tested on: TK-10 renal
ACHN renal = tested on: ACHN renal
CAKI-1 renal = tested on: CAKI-1 renal
A498 renal = tested on: A498 renal
MOLT-4 leukemia = tested on: MOLT-4 leukemia
CCRF-CEM leukemia = tested on: CCRF-CEM leukemia

SMILES | growth (HCT-15 colon) | growth (HT29 colon) | growth (SNB-75 CNS) | growth (SNB-19 CNS) | growth (U251 CNS) | growth (PC-3 prostate) | growth (SK-MEL-5 melanoma) | growth (UACC-62 melanoma) | growth (LOX IMVI melanoma) | growth (SK-MEL-28 melanoma) | growth (SK-MEL-2 melanoma) | growth (EKVX NSCLC) | growth (SN12C renal) | growth (UO-31 renal) | growth (TK-10 renal) | growth (ACHN renal) | growth (CAKI-1 renal) | growth (A498 renal) | growth (MOLT-4 leukemia) | growth (CCRF-CEM leukemia)
COc1ccc(-c2nc(SCC(=O)c3ccc(Br)cc3)[nH]c(=O)c2C#N)cc1 | 112% | 101% | 103% | 109% | 109% | 95.1% | 110% | 104% | 102% | 115% | 103% | 107% | 112% | 86.3% | 99.6% | 122% | 99.9% | 78.5% | 96.8% | –
Cc1ccc(S(=O)(=O)N2CCc3ccccc3CC2)cc1 | 78.4% | 91.8% | 78.6% | 68% | 56.3% | 36.4% | 46.1% | 74.1% | 76.4% | 94.6% | 80.9% | 22% | 85.3% | 70.2% | 74.2% | 85.5% | 78.7% | 87.4% | 80.5% | –
CCCCCN(CCCCC)C(C)C(O)c1ccc2cc(Cl)c3ccccc3c2c1 (stereo unspecified) | 93.1% | 55.5% | 93.8% | 104% | 90% | 80.6% | 89.9% | 88.2% | 94.3% | 108% | 87% | 102% | 89.6% | 70.6% | 94.8% | 102% | 87.4% | – | 98.6% | 92.2%
COc1ccc(-c2n/c(=C\c3c(O)[nH]c4ccccc34)cc3c2=Nc2ccccc2-3)cc1 | 1.23% (active) | -37.1% (active) | 66.1% | 63.1% | -61.4% (active) | 43.3% | 70% | 87.3% | 2.48% (active) | -25.6% (active) | 84.5% | 72.4% | 91.6% | 58.3% | 97.5% | 98.7% | 71.6% | 56.2% | 2.65% (active) | –
O=C1c2cc(Cl)ccc2-c2c(O)cc(Cl)cc21 | 81.6% | 95.1% | 81.2% | 59.8% | 55.5% | 78% | 53% | 85% | 52% | 106% | 62.3% | 72.1% | 72.2% | 49.6% | 114% | 66% | 90.7% | 109% | 47.3% | –
COc1cc(OC)cc(-c2n/c(=C\c3c(O)[nH]c4ccc(OC)cc34)cc3c2=Nc2ccccc2-3)c1 | 44.6% | 15.6% | 103% | 78% | 19.7% | 94.9% | 94.4% | 110% | 30.4% | 102% | 108% | 96.6% | 107% | 71.2% | 125% | 114% | 90.6% | 90.6% | 12.4% | –
O=[N+]([O-])c1ccc(-c2nc(-c3ccccc3)c(-c3ccccc3)n2-c2ccccc2)cc1 | 12% | 16.1% | 80.4% | 65.9% | 32.5% | -6.15% (active) | 61.9% | 30.9% | 18.8% | 67.6% | -38.1% (active) | 34.8% | 43.6% | -6.05% (active) | – | 19% | 48.1% | 41.3% | -44.6% (active) | –
CC(=O)OC1Oc2ccccc2-c2oc(=O)c(-c3cc(=O)oc4cc(O)ccc34)cc21 (stereo unspecified) | 80.8% | 86.9% | 76% | 95% | 89.6% | 75.9% | 80.1% | 84.9% | 83.8% | 111% | 87.3% | 86.6% | 95.6% | – | 82.5% | 85.8% | 93.7% | 54.8% | 42.8% | 32.1%
Cc1cc(C#Cc2ccccc2)ccc1-n1c(/C=C/c2cc(O)ccc2O)nc2ccccc2c1=O | -33.6% (active) | 11.8% | 16.2% | 26.6% | 5.85% (active) | 3.46% (active) | -84.5% (active) | -55.6% (active) | -80.6% (active) | -45.3% (active) | -12.9% (active) | -7.48% (active) | -5.43% (active) | -27.9% (active) | – | 8.83% (active) | -5.93% (active) | 41% | 3.81% (active) | –
CC1(C)CCc2cc(-c3ccn(S(=O)(=O)c4ccc(Cl)cc4)n3)ccc2O1 | 91.3% | 70.9% | 92.3% | 100% | 74.2% | 56.8% | 47.2% | 75% | 72.2% | 94.7% | 92.2% | 54.5% | 72.8% | – | 77% | 89.4% | 64.3% | 70.8% | 65.4% | 64.2%
C(=C\c1nc2ccccc2s1)/c1ccc(N2CCOCC2)s1 | 48.3% | 45.1% | 99.6% | 95.2% | 67.6% | 53.4% | 61.1% | 30.8% | 56.8% | 113% | 81.2% | 87.8% | 93.8% | – | 89.6% | 63.4% | 83.3% | 86.4% | 51% | 58.2%
COc1ccccc1CNCCCN1C(=O)c2ccc3c4c(ccc(c24)C1=O)C(=O)N(CCCNCCNCCCN)C3=O | 90% | 6.6% (active) | 28.4% | 10.3% | -1.05% (active) | 42.1% | -31.7% (active) | 23.5% | 6.84% (active) | 25.4% | 24.9% | 37.9% | 1.16% (active) | 77.3% | 60.6% | 51.5% | 87.8% | 60.9% | 1.36% (active) | –
C#CCNCCCN1C(=O)c2ccc3c4c(ccc(c24)C1=O)C(=O)N(CCCNCC#C)C3=O | -82.3% (active) | -8.76% (active) | -98.7% (active) | -88.6% (active) | -76.6% (active) | -28% (active) | -98.7% (active) | -75.8% (active) | -94.4% (active) | -81.8% (active) | -21.5% (active) | -79.3% (active) | -97.7% (active) | – | -11.3% (active) | -33.1% (active) | -77.9% (active) | -96.2% (active) | -13.1% (active) | -0.672% (active)
O=[N+]([O-])c1ccc(S(=O)(=O)OCCCCOS(=O)(=O)c2ccc([N+](=O)[O-])cc2)cc1 | 114% | 107% | 92% | 112% | 104% | 98.4% | 100% | 99.8% | 94.6% | 99.1% | 115% | 95.8% | 97% | 90.1% | 113% | 110% | 97.9% | 104% | 94.7% | –
CCN(CC)CC(O)Cc1ccc(OC)cc1 (stereo unspecified) | 108% | 103% | 102% | 109% | 108% | 96.5% | 100% | 111% | 102% | 116% | 96% | 98.7% | 104% | 103% | – | 108% | 101% | 96.7% | 95.7% | 98.9%
Cc1cn(C(=O)/C(Cl)=C(/Cl)C(=O)O)c2ccccc12 | 105% | 110% | 73% | 106% | 114% | 83.6% | 104% | 94% | 93.7% | 112% | 105% | 81.7% | 97.6% | 59.1% | 127% | 97.8% | 97.9% | – | 103% | 37.2%
O=C(CCc1ccccc1)N1CCN(C(=O)CCc2ccccc2)CC1 | 108% | 101% | 93.9% | 99.6% | 104% | 94.3% | 105% | 95.4% | 95% | 108% | 104% | 115% | 96.9% | 60.1% | 111% | 104% | 95.1% | – | 88.6% | 88.2%
